# Measurements published in PubChem BioAssay (NCATS).
# Records with an inconclusive call do not appear. A number with no mark means an inactive call. Active and inactive are the calls of the source. Calls come from the whole dose curve; as a rule, active = well fitted inhibition curve with a large enough effect; inconclusive = small, poorly fitted or top-dose-only effect; inactive = flat fitted curve, though single readings scatter.
# Tested on: ECU
# Assay: qHTS profiling for inhibitors of Plasmodium falciparum proliferation (AID 504749); note: nearly all actives have a fitted effect of over 60% in size;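 for activity, negative = inhibition: 0% = DMSO vehicle and full inhibition = artemisinin control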
# Details: P. falciparum in erythrocytes, SYBR Green DNA, 72 h; series mostly up to 28.7 µM; activity, negative = inhibition: at the top concentration
# Outline: (§1)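 Fluorescence of SYBR Green-bound parasite DNA, read at 485/535 nm, served as the growth measure. Infected erythrocytes were cultured with compound 72 h; artemisinin (0.29 uM) and DMSO wells defined the normalization range.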
# Potency is the fitted concentration of half-maximal effect.
Structure (SMILES),"activity, negative = inhibition",Potency
CO/N=C(/C(=O)N[C@@H]1C(=O)N2C(C(=O)O)=CCS[C@H]12)c1csc(N)n1,-7.65%,–
Cc1cc(CC(C)CC(C)(C)C)n(O)c(=O)c1 (stereo unspecified),–,2.82 µM (active)
CC1CCC(C(C)C)C(OC(=O)c2ccccc2O)C1 (stereo unspecified),2.95%,–
CO[C@@H]1[C@@H](OC2OC(C)C(OC3CC(C)(O)C(OC(=O)CC(C)C)C(C)O3)C(N(C)C)C2O)[C@@H](CC=O)C[C@@H](C)C(=O)/C=C\C2O[C@H]2C[C@@H](C)OC(=O)C[C@H]1OC(C)=O (stereo partly specified),–,8.91 µM (active)
CCC(=O)O[C@@H](OP(=O)(CCCCc1ccccc1)CC(=O)N1C[C@H](C2CCCCC2)C[C@H]1C(=O)O)C(C)C (stereo partly specified),-4.47%,–
CC(=O)O[C@@]12CO[C@@H]1C[C@H](O)[C@@]1(C)C(=O)[C@H](O)C3=C(C)[C@@H](OC(=O)C(O)[C@@H](NC(=O)OC(C)(C)C)c4ccccc4)C[C@@](O)([C@@H](OC(=O)c4ccccc4)[C@H]21)C3(C)C (stereo partly specified),–,0.0631 µM (active)
CC1(C)S[C@@H]2[C@H](NC(=O)COc3ccccc3)C(=O)N2[C@H]1C(=O)O,13.6%,–
CCN1/C(=C/C=C/C=C/c2sc3ccccc3[n+]2CC)Sc2ccccc21,–,4.47 µM (active)

# Tested on: FAB9
# Assay: as above
# Details: P. falciparum in erythrocytes, SYBR Green DNA, 72 h; series mostly up to 28.7 µM; activity, negative = inhibition: at the top concentration
# Outline: as §1
Structure (SMILES),"activity, negative = inhibition",Potency
CO/N=C(/C(=O)N[C@@H]1C(=O)N2C(C(=O)O)=CCS[C@H]12)c1csc(N)n1,-3.85%,–
CC1CCC(C(C)C)C(OC(=O)c2ccccc2O)C1 (stereo unspecified),-0.138%,–
CC(C)(CO)C(O)C(=O)NCCCC(=O)O (stereo unspecified),-28%,–
CO[C@@H]1[C@@H](OC2OC(C)C(OC3CC(C)(O)C(OC(=O)CC(C)C)C(C)O3)C(N(C)C)C2O)[C@@H](CC=O)C[C@@H](C)C(=O)/C=C\C2O[C@H]2C[C@@H](C)OC(=O)C[C@H]1OC(C)=O (stereo partly specified),-15.4%,–
CCC(=O)O[C@@H](OP(=O)(CCCCc1ccccc1)CC(=O)N1C[C@H](C2CCCCC2)C[C@H]1C(=O)O)C(C)C (stereo partly specified),5%,–
CC1(C)S[C@@H]2[C@H](NC(=O)COc3ccccc3)C(=O)N2[C@H]1C(=O)O,12.1%,–
CCN1/C(=C/C=C/C=C/c2sc3ccccc3[n+]2CC)Sc2ccccc21,–,3.16 µM (active)
O=NCc1ccc([N+](=O)[O-])o1,1.59%,–

# Tested on: GB4
# Assay: as above
# Details: P. falciparum in erythrocytes, SYBR Green DNA, 72 h; series mostly up to 28.7 µM; activity, negative = inhibition: at the top concentration
# Outline: as §1
Structure (SMILES),"activity, negative = inhibition",Potency
CO/N=C(/C(=O)N[C@@H]1C(=O)N2C(C(=O)O)=CCS[C@H]12)c1csc(N)n1,-5.57%,–
Cc1cc(CC(C)CC(C)(C)C)n(O)c(=O)c1 (stereo unspecified),–,1.51 µM (active)
CC1CCC(C(C)C)C(OC(=O)c2ccccc2O)C1 (stereo unspecified),-23.4%,–
CC(C)(CO)C(O)C(=O)NCCCC(=O)O (stereo unspecified),-42.1%,–
CO[C@@H]1[C@@H](OC2OC(C)C(OC3CC(C)(O)C(OC(=O)CC(C)C)C(C)O3)C(N(C)C)C2O)[C@@H](CC=O)C[C@@H](C)C(=O)/C=C\C2O[C@H]2C[C@@H](C)OC(=O)C[C@H]1OC(C)=O (stereo partly specified),–,13.5 µM (active)
CCC(=O)O[C@@H](OP(=O)(CCCCc1ccccc1)CC(=O)N1C[C@H](C2CCCCC2)C[C@H]1C(=O)O)C(C)C (stereo partly specified),-13.8%,–
CC(=O)O[C@@]12CO[C@@H]1C[C@H](O)[C@@]1(C)C(=O)[C@H](O)C3=C(C)[C@@H](OC(=O)C(O)[C@@H](NC(=O)OC(C)(C)C)c4ccccc4)C[C@@](O)([C@@H](OC(=O)c4ccccc4)[C@H]21)C3(C)C (stereo partly specified),–,0.0301 µM (active)
CC1(C)S[C@@H]2[C@H](NC(=O)COc3ccccc3)C(=O)N2[C@H]1C(=O)O,-5.71%,–
CCN1/C(=C/C=C/C=C/c2sc3ccccc3[n+]2CC)Sc2ccccc21,–,7.57 µM (active)
Nc1nc(Cl)nc2c1ncn2C1CC(O)C(CO)O1 (stereo unspecified),-1.48%,–
O=NCc1ccc([N+](=O)[O-])o1,–,13.5 µM (active)

# Tested on: HB3
# Assay: as above
# Details: P. falciparum in erythrocytes, SYBR Green DNA, 72 h; series mostly up to 28.7 µM; activity, negative = inhibition: at the top concentration
# Outline: as §1
Structure (SMILES),"activity, negative = inhibition",Potency
CO/N=C(/C(=O)N[C@@H]1C(=O)N2C(C(=O)O)=CCS[C@H]12)c1csc(N)n1,-3.82%,–
Cc1cc(CC(C)CC(C)(C)C)n(O)c(=O)c1 (stereo unspecified),–,8.91 µM (active)
CC1CCC(C(C)C)C(OC(=O)c2ccccc2O)C1 (stereo unspecified),7.23%,–
CC(C)(CO)C(O)C(=O)NCCCC(=O)O (stereo unspecified),-46.9%,–
CO[C@@H]1[C@@H](OC2OC(C)C(OC3CC(C)(O)C(OC(=O)CC(C)C)C(C)O3)C(N(C)C)C2O)[C@@H](CC=O)C[C@@H](C)C(=O)/C=C\C2O[C@H]2C[C@@H](C)OC(=O)C[C@H]1OC(C)=O (stereo partly specified),–,11.2 µM (active)
CCC(=O)O[C@@H](OP(=O)(CCCCc1ccccc1)CC(=O)N1C[C@H](C2CCCCC2)C[C@H]1C(=O)O)C(C)C (stereo partly specified),-10.5%,–
CC(=O)O[C@@]12CO[C@@H]1C[C@H](O)[C@@]1(C)C(=O)[C@H](O)C3=C(C)[C@@H](OC(=O)C(O)[C@@H](NC(=O)OC(C)(C)C)c4ccccc4)C[C@@](O)([C@@H](OC(=O)c4ccccc4)[C@H]21)C3(C)C (stereo partly specified),–,0.0794 µM (active)
CC1(C)S[C@@H]2[C@H](NC(=O)COc3ccccc3)C(=O)N2[C@H]1C(=O)O,0.174%,–
CCN1/C(=C/C=C/C=C/c2sc3ccccc3[n+]2CC)Sc2ccccc21,–,2.24 µM (active)
